Among the data in PubChem BioAssay (NCATS) are Potency and outcome values, retold here.

Assay [1] can be described thus: Validation screen for inhibitors of Lassa infection (AID 463096; calls by dose curve; further: potency means the concentration at half of the fitted maximal effect).
A short description of assay [2]: Validation screen for small molecules that induce DNA re-replication in MCF 10A normal breast cells (AID 463097). Further: nearly all actives have a fitted effect of over 60% in size. Further: potency means the concentration at half of the fitted maximal effect. The method, boiled down:
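DNA re-replication was detected as a rise in nuclei with elevated Hoechst fluorescence after a 48 hr compound exposure of MCF 10A cells at 37 C.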

Assay [3] concerns the target Ubiquitin carboxyl-terminal hydrolase 2 (Homo sapiens) (UniProt O75604). In words: qHTS Validation Assay for Inhibitors of Ubiquitin-specific Protease USP2a Using CHOP2 as the Reporter (AID 463106). The method in brief: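 Readout was coupled fluorescence (Ex 485/Em 531 nm), read 60 min after adding 25 nM final Ub-CHOP2 and 25 nM reporter substrate. Beforehand, 10 nM final USP2 core had 30 min at RT with compound in pH 8.0 buffer. Curves were fitted after normalization to NEM and flagged for artifacts using time-zero reads.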

Assay [4] deals with DNA polymerase III PolC-type (Bacillus subtilis (strain 168)) (UniProt P13267). Kind of assay: qHTS Validation Assay for the Inhibitors of DNA Replication in Gram-Positive Bacteria (AID 485295).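 Further: reconstituted holoenzyme with PolC plus beta clamp SSB and primase; PicoGreen fluorescence of double-stranded DNA made on primed circular M13 template; series mostly up to about 57 µM.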 The method in brief: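 Primed replication of single-stranded M13Gori by a four-protein B. subtilis holoenzyme is measured at room temperature. Double-stranded product is quantified by PicoGreen fluorescence after an EDTA stop; inhibition is scaled between DMSO and EDTA controls.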

Assay [5] deals with Tumor susceptibility gene 101 protein (Homo sapiens) (UniProt Q99816). In words: qHTS Validation Assay for Iinhibitors of HIV-1 Budding by Blocking the Interaction of PTAP/TSG101 (AID 485342; calls by dose curve). The method, boiled down:
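Fluorescence anisotropy measured PTAP-Tsg101 interaction. Final concentrations were 10 uM protein domain and 50 nM labeled peptide, equilibrated 20 min at room temperature.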

A short description of assay [6]: qHTS Validation Assay to Find Inhibitors of Chronic Active B-Cell Receptor Signaling (AID 485345; active means well fitted curve in the direction sought with a large enough effect in the main read-out, with a control signal flat, not every such curve was filed as active). The method, boiled down: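 Read-out: ratio of filter-corrected green (IkappaBalpha fusion) to red (native) luciferase signal in doxycycline-induced TMD8 cells after 4 h at 37C. Titration spanned 46 uM–3 nM; Data were normalised to basal cells and 10 uM MG-132 wells.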

Assay [7] deals with Beta-2 adrenergic receptor (Homo sapiens) (UniProt P07550). Kind of assay: qHTS validation assay of beta-arrestin-biased ligands of beta2-adrenergic receptor (AID 485366). The method in brief:
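Screening used a titration range of up to 46 microM in a beta-arrestin recruitment Tango luciferase assay. Cells in 1% FBS medium were treated 18 hr at 37 degrees C, and luminescence was normalized to %Activity.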

For assay [8], the target named is ATP-dependent 6-phosphofructokinase (Trypanosoma brucei brucei) (UniProt O15648). Kind of assay: qHTS Validation Assay to Find Inhibitors of T. brucei phosphofructokinase (AID 485368). The method in brief:
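PFK-generated ADP was measured after 45 min at room temperature using ADP-Glo. The reaction contained 0.5 mM F6P and 0.1 mM ATP.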

In assay [9] the target is Thioredoxin reductase 1, cytoplasmic (Rattus norvegicus) (UniProt O89049). In words: qHTS Assay for Substrates of Mammalian Selenoprotein Thioredoxin Reductase 1 (TrxR1) (AID 488772).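 Further: series mostly up to about 57 µM; a drop in NADPH fluorescence below the no-compound background marks a TrxR1 substrate.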 The method, boiled down: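 In this dual-purpose format, potential substrates are identified from the first fluorescence read after selenite addition, not from the 8-minute delta. Rat enzyme is preincubated with NADPH and then with compound at ~22 deg C.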

The target is the same in assay [10]. Kind of assay: qHTS Assay for Inhibitors of Mammalian Selenoprotein Thioredoxin Reductase 1 (TrxR1) (AID 488773). Further: nearly all actives have a fitted effect of over 40% in size. Further: potency means the concentration at half of the fitted maximal effect. The following applies: Potency: inhibition. The method in brief: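 Inhibition is scored from the loss of NADPH fluorescence between first and last reads of an 8-min kinetic run. Selenite (400 uM) was the substrate, added after 15 min compound preincubation at room temperature.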

Records with an inconclusive call do not appear. Calls of active or inactive are those of the source. Unless noted, the call rests on the fitted dose curve; in most records, active means well fitted curve in the direction sought with a large enough effect; inconclusive means small, poorly fitted or top-dose-only effect, or another doubt; inactive means no such curve, though single readings can be large; an effect the other way counts as inactive or inconclusive.

Chain of ATP-dependent 6-phosphofructokinase (Trypanosoma brucei brucei) (O15648 whole entry, looked up): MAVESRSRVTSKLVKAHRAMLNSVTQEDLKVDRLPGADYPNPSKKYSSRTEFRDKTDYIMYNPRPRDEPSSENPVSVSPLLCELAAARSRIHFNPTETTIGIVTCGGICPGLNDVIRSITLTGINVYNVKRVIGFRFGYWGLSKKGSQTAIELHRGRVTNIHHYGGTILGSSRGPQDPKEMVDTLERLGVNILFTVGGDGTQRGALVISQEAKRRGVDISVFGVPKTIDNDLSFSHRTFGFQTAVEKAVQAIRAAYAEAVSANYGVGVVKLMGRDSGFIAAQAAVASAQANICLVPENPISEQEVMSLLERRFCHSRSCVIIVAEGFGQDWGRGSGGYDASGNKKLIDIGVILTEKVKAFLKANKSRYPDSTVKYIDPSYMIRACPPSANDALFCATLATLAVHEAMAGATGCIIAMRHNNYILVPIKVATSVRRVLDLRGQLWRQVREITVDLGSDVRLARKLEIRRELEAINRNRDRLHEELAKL
Chain of Thioredoxin reductase 1, cytoplasmic (Rattus norvegicus) (O89049 whole entry, looked up): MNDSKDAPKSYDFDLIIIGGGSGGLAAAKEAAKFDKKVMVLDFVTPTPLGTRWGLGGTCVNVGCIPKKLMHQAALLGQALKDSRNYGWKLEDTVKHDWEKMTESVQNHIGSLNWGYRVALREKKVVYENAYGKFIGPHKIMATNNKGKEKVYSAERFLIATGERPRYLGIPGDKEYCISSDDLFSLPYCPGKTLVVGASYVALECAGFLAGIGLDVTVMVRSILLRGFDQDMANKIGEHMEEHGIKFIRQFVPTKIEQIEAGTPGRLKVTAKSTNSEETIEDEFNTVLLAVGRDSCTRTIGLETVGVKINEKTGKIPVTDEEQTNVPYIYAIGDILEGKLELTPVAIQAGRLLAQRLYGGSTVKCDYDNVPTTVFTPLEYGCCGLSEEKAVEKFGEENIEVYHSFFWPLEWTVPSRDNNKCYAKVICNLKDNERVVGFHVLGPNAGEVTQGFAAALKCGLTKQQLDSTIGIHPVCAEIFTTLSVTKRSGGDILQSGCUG
Chain of DNA polymerase III PolC-type (Bacillus subtilis (strain 168)) (P13267 whole entry, looked up): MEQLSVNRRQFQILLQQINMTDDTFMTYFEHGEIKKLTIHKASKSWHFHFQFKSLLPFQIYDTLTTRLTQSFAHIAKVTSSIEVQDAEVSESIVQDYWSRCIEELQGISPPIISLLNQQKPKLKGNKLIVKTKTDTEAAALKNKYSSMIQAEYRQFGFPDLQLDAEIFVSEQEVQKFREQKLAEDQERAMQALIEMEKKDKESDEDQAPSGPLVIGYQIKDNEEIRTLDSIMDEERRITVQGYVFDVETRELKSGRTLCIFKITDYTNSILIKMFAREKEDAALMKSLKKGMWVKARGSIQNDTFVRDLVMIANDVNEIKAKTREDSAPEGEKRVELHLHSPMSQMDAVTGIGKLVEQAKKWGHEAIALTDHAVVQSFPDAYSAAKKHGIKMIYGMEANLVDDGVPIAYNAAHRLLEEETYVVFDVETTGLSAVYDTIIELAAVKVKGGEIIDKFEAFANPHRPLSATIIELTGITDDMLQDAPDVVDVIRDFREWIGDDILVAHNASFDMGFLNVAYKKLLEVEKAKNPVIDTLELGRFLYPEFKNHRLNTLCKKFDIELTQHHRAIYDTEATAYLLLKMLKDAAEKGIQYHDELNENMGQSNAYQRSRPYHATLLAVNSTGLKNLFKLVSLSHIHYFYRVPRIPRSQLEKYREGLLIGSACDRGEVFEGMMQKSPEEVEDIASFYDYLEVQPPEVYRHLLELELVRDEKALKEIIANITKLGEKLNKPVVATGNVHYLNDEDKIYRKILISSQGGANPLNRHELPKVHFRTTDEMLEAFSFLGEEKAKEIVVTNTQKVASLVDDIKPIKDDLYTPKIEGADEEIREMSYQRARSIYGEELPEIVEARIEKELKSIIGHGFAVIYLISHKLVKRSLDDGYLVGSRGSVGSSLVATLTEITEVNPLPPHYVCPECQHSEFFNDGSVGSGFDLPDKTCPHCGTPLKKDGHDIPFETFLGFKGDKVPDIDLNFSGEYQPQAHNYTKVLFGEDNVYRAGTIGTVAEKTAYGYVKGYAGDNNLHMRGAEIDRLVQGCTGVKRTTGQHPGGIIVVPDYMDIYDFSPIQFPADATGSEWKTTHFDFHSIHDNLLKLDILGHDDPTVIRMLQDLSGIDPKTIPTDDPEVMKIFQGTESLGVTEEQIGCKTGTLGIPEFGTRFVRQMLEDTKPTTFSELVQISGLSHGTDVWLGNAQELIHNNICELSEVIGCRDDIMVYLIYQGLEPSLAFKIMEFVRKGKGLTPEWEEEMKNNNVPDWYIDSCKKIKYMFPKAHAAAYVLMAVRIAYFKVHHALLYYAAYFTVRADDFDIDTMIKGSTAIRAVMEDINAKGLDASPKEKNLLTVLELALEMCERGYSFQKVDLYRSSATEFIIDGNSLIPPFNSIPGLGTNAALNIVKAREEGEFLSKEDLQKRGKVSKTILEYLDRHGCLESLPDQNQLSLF
Chain of Beta-2 adrenergic receptor (Homo sapiens) (P07550 whole entry, looked up): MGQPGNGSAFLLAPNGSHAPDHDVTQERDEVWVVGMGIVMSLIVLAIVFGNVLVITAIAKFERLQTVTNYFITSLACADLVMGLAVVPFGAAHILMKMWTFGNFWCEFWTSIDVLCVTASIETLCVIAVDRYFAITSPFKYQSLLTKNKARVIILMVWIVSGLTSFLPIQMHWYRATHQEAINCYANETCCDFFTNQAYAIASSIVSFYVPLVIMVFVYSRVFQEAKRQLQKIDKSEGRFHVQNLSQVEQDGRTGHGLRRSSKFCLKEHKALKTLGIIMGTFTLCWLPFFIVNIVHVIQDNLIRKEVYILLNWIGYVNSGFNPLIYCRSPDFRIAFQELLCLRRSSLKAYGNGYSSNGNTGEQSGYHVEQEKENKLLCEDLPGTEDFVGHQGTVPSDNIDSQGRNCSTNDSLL
Chain of Tumor susceptibility gene 101 protein (Homo sapiens) (Q99816 whole entry, looked up, the tested form may be a part): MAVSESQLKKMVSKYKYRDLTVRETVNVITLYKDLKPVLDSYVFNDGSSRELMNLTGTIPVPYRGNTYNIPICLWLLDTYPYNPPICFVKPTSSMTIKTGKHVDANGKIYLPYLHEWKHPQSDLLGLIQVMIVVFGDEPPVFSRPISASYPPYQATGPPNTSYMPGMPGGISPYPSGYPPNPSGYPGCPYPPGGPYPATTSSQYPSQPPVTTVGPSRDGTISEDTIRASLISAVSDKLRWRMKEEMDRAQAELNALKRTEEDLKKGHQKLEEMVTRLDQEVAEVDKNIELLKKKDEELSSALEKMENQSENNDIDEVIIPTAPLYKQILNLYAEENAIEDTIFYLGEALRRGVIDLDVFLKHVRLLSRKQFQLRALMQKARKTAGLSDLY
Chain of Ubiquitin carboxyl-terminal hydrolase 2 (Homo sapiens) (O75604 whole entry, looked up): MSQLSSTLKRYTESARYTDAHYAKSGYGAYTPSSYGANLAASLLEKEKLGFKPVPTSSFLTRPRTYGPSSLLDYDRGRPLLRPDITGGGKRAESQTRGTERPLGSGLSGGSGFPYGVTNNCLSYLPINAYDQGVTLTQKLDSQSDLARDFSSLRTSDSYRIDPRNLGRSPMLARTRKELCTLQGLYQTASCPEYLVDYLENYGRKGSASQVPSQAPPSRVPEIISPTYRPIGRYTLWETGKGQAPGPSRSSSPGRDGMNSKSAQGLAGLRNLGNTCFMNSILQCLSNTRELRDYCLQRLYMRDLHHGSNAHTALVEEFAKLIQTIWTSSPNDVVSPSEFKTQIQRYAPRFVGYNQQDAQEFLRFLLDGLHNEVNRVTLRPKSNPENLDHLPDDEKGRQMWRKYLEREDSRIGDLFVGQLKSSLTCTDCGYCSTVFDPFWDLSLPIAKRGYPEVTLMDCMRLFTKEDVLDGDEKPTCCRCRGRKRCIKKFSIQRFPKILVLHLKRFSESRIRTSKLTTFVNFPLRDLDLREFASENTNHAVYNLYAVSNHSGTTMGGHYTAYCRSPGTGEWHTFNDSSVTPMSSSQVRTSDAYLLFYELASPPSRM

Take `CC(=O)N[C@@H](CS)C(=O)O`: the Potency entry in assay [1] is “inactive”.
On the same count and under the same terms, the value for `COc1cc(Cc2cnc(N)nc2N)cc(OC)c1OC` was “inactive”.
As for `CC(C)C(=O)Nc1ccc([N+](=O)[O-])c(C(F)(F)F)c1`, in assay [1], the Potency entry is “inactive”.
As for `NN=C(N)N`, the Potency result in assay [1], in [2], in [3], in assay [4], in assay [8] and in [10] was “inactive” in each case. Moreover, the call in assay [5], in assay [6], in [7] and in assay [9] was inactive.
As to `CC(=O)Nc1nnc(S(N)(=O)=O)s1`, in [1], the Potency entry was “inactive”.
Consider `CN1CCN(C2=Nc3cc(Cl)ccc3Nc3ccccc32)CC1`, for which the Potency entry in [1] was “inactive”.
On to `O=C1NCN(c2ccccc2)C12CCN(CC1COc3ccccc3O1)CC2` (configuration not stated), for which the Potency entry in assay [1], in assay [2], in [3], in assay [4], in assay [8] and in assay [10] was “inactive” throughout. For the same compound, the call in assay [5], in assay [6], in [7] and in assay [9] was inactive.
`CCn1cc(C(=O)O)c(=O)c2ccc(C)nc21`: the Potency result in [1] and in [2] was “inactive” in each case.
Regarding `CNCC(O)c1ccc(O)cc1` (configuration not stated), the Potency entry in [1], in [2], in [3], in assay [4] and in [8] was “inactive” in each case. For the same compound, the result in assay [5], in [6], in assay [7] and in assay [9] was inactive.
Regarding `NC12CC3CC(CC(C3)C1)C2`, the Potency result in assay [1] is “inactive”.
As for `CCCNC(=O)NS(=O)(=O)c1ccc(Cl)cc1`, the Potency entry in [1] was “inactive”.
With `CCCN1CCC[C@@H]2Cc3nc(N)ncc3C[C@H]21`, the Potency entry in [1], in assay [2], in [3], in assay [4], in [8] and in [10] was “inactive” in each case. Moreover, the call in [5], in [6], in assay [7] and in [9] was inactive.
`CCN(CC)C(=S)SSC(=S)N(CC)CC`: the Potency in [1] was 10 µM (active).
As for `CC(C)NCC(O)COc1ccc(CCOCC2CC2)cc1` (configuration not stated), in assay [1], the Potency entry was “inactive”.
On the same count and under the same terms, with `CCN(CC)CCOC(=O)C1(C2CCCCC2)CCCCC1` the entry was “inactive”; with `Cc1oncc1C(=O)Nc1ccc(C(F)(F)F)cc1`, “inactive”; with `Cc1cn([C@H]2C=C[C@@H](CO)O2)c(=O)[nH]c1=O`, “inactive”.
On to `COc1cc2c(c(OC)c1OC)-c1ccc(OC)c(=O)cc1[C@@H](NC(C)=O)CC2`, for which the Potency entry in [1] is “inactive”. Further, the Potency in assay [2] was 0.0398 µM (active).
Turning to `CC(C)(C)NC(=O)[C@H]1CC[C@H]2[C@@H]3CC[C@H]4NC(=O)C=C[C@]4(C)[C@H]3CC[C@]12C`, the Potency entry in [1] is “inactive”.
With `CN1CCN(C2=Nc3ccccc3Oc3ccc(Cl)cc32)CC1`, in [1], the Potency result is “inactive”.
For `CC[N+](CC)(CC)CC`, the Potency entry in assay [1] and in assay [2] was “inactive” in each case.
For `CN(C)c1nc(N(C)C)nc(N(C)C)n1`, the Potency entry in assay [1] is “inactive”.
On the same count and under the same terms, with `CCN(CC)CCCC(C)Nc1ccnc2cc(Cl)ccc12` (configuration not stated) the entry was “inactive”.
Turning to `Cc1ncc(CNC(=O)N(CCCl)N=O)c(N)n1`, the Potency entry in assay [1], in assay [2], in assay [3], in assay [4], in assay [8] and in assay [10] was “inactive” in each case. For the same compound, the compound was classed as inactive in [5], in assay [6], in assay [7] and in [9].
Consider `c1ccc(C2CC2)c(OCC2=NCCN2)c1`, for which the Potency result in assay [1], in [2], in assay [3], in assay [4], in assay [8] and in [10] was “inactive” throughout. Moreover, the result in [5], in [6], in assay [7] and in assay [9] was inactive.
Consider `Clc1cccc(N2CCNCC2)c1`, for which the Potency entry in [1] and in assay [2] was “inactive” in each case.
As to `COc1cc2nc(N3CCN(C(=O)C4COc5ccccc5O4)CC3)nc(N)c2cc1OC` (configuration not stated), in assay [1], the Potency entry is “inactive”.
For the compound `COc1ccc(Cc2nccc3cc(OC)c(OC)cc23)cc1OC`, the Potency entry in assay [1] and in assay [2] was “inactive” throughout.
Regarding `Cc1ccc(S(=O)(=O)NC(=O)NN2CCCCCC2)cc1`, the Potency entry in assay [1] is “inactive”.
As to `CC(C)[N+](C)(CCOC(=O)C1c2ccccc2Oc2ccccc21)C(C)C`, the Potency result in assay [1] was “inactive”.
In the case of `O=c1[nH]cc(F)c(=O)[nH]1`, the Potency entry in assay [1] was “inactive”.
As for `NCC(O)c1ccc(O)cc1` (configuration not stated), the Potency entry in assay [1], in assay [2], in [3], in assay [4] and in assay [10] was “inactive” throughout. Further, the result in [5], in assay [6], in [7] and in assay [9] was inactive.
As for `c1ccc2c(c1)OCC(C1=NCCN1)O2` (configuration not stated), the Potency in assay [1] was 20 µM (active); in assay [2] it was 7.94 µM (active); in [10], 7.52 µM (active). The Potency entry in assay [3] and in [4] was “inactive” throughout. For the same compound, the outcome in [5], in assay [7] and in assay [9] was inactive.
As for `CCCC(C)(COC(N)=O)COC(=O)NC(C)C` (configuration not stated), the Potency result in assay [1], in [2], in assay [3], in assay [4] and in assay [10] was “inactive” throughout. In addition, the call in assay [5], in assay [6], in assay [7] and in assay [9] was inactive.
On to `N#CC(C#N)=Cc1ccc(O)c(O)c1`, for which the Potency result in assay [1], in assay [2], in assay [3] and in [4] was “inactive” in each case. Further, the call in assay [5], in [6], in assay [7] and in [9] was inactive. In addition, the Potency in assay [10] is 16.8 µM (active).
As to `CN1C[C@H](CNC(=O)OCc2ccccc2)C[C@@H]2c3cccc4c3c(cn4C)C[C@H]21`, the Potency in [2] was 15.8 µM (active). Besides, the Potency result in assay [3], in [4], in assay [8] and in [10] was “inactive” each time. For the same compound, the result in [5], in [7] and in assay [9] was inactive.
In the case of `Nc1ccncc1`, the Potency entry in assay [1], in [2], in [3], in assay [4] and in assay [10] was “inactive” in each case. In addition, the outcome in assay [5], in assay [6], in [7] and in assay [9] was inactive.
As for `NCC1(CC(=O)O)CCCCC1`, the Potency entry in [1], in assay [2], in assay [4] and in [10] was “inactive” in each case. The compound was called inactive in assay [5], in assay [6], in [7] and in [9].
Turning to `CC(O)(CS(=O)(=O)c1ccc(F)cc1)C(=O)Nc1ccc(C#N)c(C(F)(F)F)c1` (configuration not stated), the Potency entry in assay [3], in assay [4], in [8] and in [10] was “inactive” each time. The outcome in [5], in assay [6], in [7] and in assay [9] was inactive.
